Compound activity (PubChem)
Shown are actives, neighbours in structure and some others; about 3.6% of the full set was active somewhere.
Mdm2 MdmX PPI: inhibitors of human Mdm2/MdmX interaction. inhibition, % at 8 µM. SaOS-2 split-luciferase Mdm2/MdmX complementation, luminescence. 330,000 tested, 3% active. O15151+Q00987;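 active = inhibition of at least 50% at 8 µM in the primary screen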
Target sequence (O15151 whole entry, looked up): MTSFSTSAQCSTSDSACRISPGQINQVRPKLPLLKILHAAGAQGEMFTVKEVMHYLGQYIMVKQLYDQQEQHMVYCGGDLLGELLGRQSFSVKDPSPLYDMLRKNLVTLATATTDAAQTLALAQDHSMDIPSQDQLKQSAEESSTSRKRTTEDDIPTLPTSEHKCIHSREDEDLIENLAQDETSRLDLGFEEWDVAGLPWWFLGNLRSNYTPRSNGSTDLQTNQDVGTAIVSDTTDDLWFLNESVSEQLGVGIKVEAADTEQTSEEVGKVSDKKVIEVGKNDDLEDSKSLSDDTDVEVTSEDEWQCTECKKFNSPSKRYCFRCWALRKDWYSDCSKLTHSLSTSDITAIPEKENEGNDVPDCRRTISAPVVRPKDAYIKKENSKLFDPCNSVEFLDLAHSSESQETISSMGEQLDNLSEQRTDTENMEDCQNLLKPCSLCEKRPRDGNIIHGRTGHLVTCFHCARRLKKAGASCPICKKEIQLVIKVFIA
Target sequence (Q00987 whole entry, looked up): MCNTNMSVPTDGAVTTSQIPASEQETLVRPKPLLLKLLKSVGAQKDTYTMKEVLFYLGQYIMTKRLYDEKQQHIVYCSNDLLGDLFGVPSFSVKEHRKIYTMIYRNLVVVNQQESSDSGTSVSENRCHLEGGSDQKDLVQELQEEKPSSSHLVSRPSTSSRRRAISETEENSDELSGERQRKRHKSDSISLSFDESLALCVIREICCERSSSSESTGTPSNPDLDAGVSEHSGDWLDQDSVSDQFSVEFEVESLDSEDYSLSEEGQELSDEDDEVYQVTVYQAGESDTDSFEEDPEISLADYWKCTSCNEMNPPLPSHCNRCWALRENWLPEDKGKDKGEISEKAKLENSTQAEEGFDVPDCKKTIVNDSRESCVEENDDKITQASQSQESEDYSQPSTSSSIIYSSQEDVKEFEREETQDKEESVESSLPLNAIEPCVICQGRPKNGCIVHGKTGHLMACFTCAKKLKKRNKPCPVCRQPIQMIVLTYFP
Peg3 prom inh: reduces Peg3 promoter-driven luciferase expression in HeLa | HeLa PEG-Prom luciferase reporter, luminescence, overnight | inhibition, % at 20 µM | 360,000 tested, 1.7% active | AID 588405;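 active = inhibition of at least 50% at 20 µM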
LGR2 inh: Drosophila LGR2 receptor signaling inhibition; HEK293 LGR2, CRE-luciferase, bursicon-stimulated, 4 h; inhibition, % at 9.99 µM; 380,000 tested, 0.35% active;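 active = drop in luminescence signal, shown as inhibition above about 50% in the replicate tests, limit read from the data, passing the limit was not always enough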;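 note: agonist challenge used bursicon conditioned medium at about half maximal strength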
CF NFkB block: inhibitors of cystic fibrosis induced NF-kB; KKLEB NF-kB-GFP reporter, PAF-induced, GFP fluorescence overnight; 360,000 tested, 0.86% active; inhibition, % at 5 µM;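 active = at least 50% inhibition at 5 µM, scaled per plate between neutral and stimulator controls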;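 note: PAF is a Pseudomonas aeruginosa culture filtrate used as stimulus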
HSP90 refold inh: inhibitors of HSP90 luciferase refolding in rabbit reticulocyte lysate. luciferase refolding luminescence, 3 h. inhibition, % at 5.6 µM. 290,000 tested, 0.91% active. AID 1789;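 active = inhibition above the screen-wide mean plus 3 SD, computed separately per campaign, cut at about 16% in these data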;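 note: inhibitors lower the luminescence because luciferase stays unfolded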
KKLEB tox: CF airway cell cytotoxicity counter-screen | activity change (cytotoxicity), % at 5 µM | KKLEB CF airway cells viability, ATPlite luminescence, overnight; stronger effect = lower value; cells stimulated with P. aeruginosa culture filtrate | 360,000 tested, 0.36% active;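 active = corrected activity change at or below -50% at 5 µM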
Mdm2 MdmX conf: confirmation of human Mdm2/MdmX interaction inhibitors; Mdm2-MdmX binding, luminescent assay; 10,000 tested, 55% active; shares compounds with Mdm2 MdmX PPI; inhibition, % at 8 µM; AID 489028; in the data active = inhibition above about 40%
FLuc counter: inhibits full-length luciferase, flagging false Mdm2/MdmX hits; shares compounds with Mdm2 MdmX PPI; SaOS-2 full-length luciferase counterscreen, luminescence; inhibition, % at 8 µM; 6,200 tested, 77% active; AID 504607;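 active = mean inhibition at 8 µM reaching about 37%, which flags the compound as non-specific, limit read from the data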;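 note: p53-null SaOS-2 cells with luciferase driven by a doxycycline-inducible promoter; compound on cells about two nights before reading with doxycycline added after day one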
A number is an active result; n = inactive; x = no result shown.

SMILES	Mdm2 MdmX PPI	Peg3 prom inh	LGR2 inh	CF NFkB block	HSP90 refold inh	KKLEB tox	Mdm2 MdmX conf	FLuc counter
CC(C)(C)c1ccc(C(=O)NCCCN2CCN(CCCNC(=O)c3ccc(C(C)(C)C)cc3)CC2)cc1	95	109	n	n	n	-71	95	57
CCC(CC)=N/N=C/c1c(O)n(CC)c2cc(C3=NNC(=O)CC3)ccc12	n	n	x	n	n	n	x	x
CC(C)(C)c1ccc(CN2C3=NCCCN3c3ccccc32)cc1	68.8	n	x	n	n	n	n	61.3
C[C@H](CO)N1C[C@H](C)[C@H](CN(C)S(=O)(=O)c2ccc(F)cc2)OCCCC[C@H](C)Oc2ccc(NC(=O)Nc3ccc(F)cc3)cc2C1=O	x	x	n	x	x	x	x	x
Cn1nc(C(=O)Nc2ccc(S(=O)(=O)N3CCCCC3)cc2)c2ccccc2c1=O	n	n	n	n	n	n	x	x
CCN(CC)c1ccc(/C=N/NC(=O)c2ccco2)c(O)c1	59	n	n	n	n	n	57	55
CN1C(=O)c2cc(NC(=O)C3CC3)ccc2OC[C@@H]2O[C@H](CC(=O)NC3CCC3)CC[C@H]21	x	x	n	x	x	x	x	x
O=C1CN(C(=O)COc2ccc(Cl)c(Cl)c2)c2ccccc2N1	n	n	n	n	x	n	x	x
O=C(O)CCCNc1cc(N2CCN(C(=O)c3ccco3)CC2)c2noc3c2c1C(=O)c1ccccc1-3	n	n	n	n	n	n	x	x
S=C(Nc1ccc(Cl)c(Cl)c1)NC1CCN(Cc2ccccc2)CC1	97	93	x	n	n	n	52	n
C=C(C(=O)c1ccccc1)C(C)CC(=O)c1ccccc1 (stereo unspecified)	64.2	71.7	n	n	n	n	61.0	n
O=C(NCCCN1CCOCC1)[C@H]1[C@H](CO)[C@H]2Cn3c(cccc3=O)[C@@H]1N2C(=O)C1CCCCC1	x	x	n	x	x	x	x	x
CN1CCN(C2Cc3cc(Cl)ccc3Sc3cc(F)ccc32)CC1 (stereo unspecified)	53.9	91.0	n	n	x	n	n	x
CCOC(=O)c1c(C)nc2sc3c(=O)n(-c4ccc(C(C)=O)cc4)nnc3c2c1-c1ccc(Cl)cc1	72	n	n	n	n	n	50	49
CN1CCN(c2ccccc2NC(=S)NC(=O)c2cc3ccccc3o2)CC1	91.7	n	n	n	n	n	n	x
O=C(Nc1cccc(Cl)c1)Nc1nnc(CSCCOc2ccc(Cl)cc2)s1	99	n	n	n	n	n	90	n
OCCN1CCN(c2ncnc3c2c(-c2ccccc2)cn3-c2ccc(F)cc2)CC1	n	n	n	n	n	n	x	x
CC(=O)c1nn(-c2cccc(Br)c2)cc1C(=O)c1ccc(Cl)cc1	53	n	n	n	n	n	n	x
COc1ccc2nc(C)cc(SCC(=O)N/N=C/c3ccccc3)c2c1	n	n	n	n	n	n	x	x
COc1ccc(-c2nc3ccc(N4CCN(C)CC4)cc3c(=O)[nH]2)cc1	n	n	x	n	n	n	x	x
CCOc1cc(N2CCOCC2)c(OCC)cc1NC(=O)c1cc(-c2ccco2)nc2ccccc12	69.5	n	n	98.8	n	n	65.8	72.4
CCN1CCN(CCCNC(=O)c2ccc(/C=C3/Sc4ccccc4N(Cc4ccccc4F)C3=O)cc2)CC1	93.9	58.8	n	n	n	n	74.2	n
CCOC(=O)c1sc(=NC(=O)c2ccc(S(=O)(=O)N(C)c3ccccc3)cc2)n(C)c1C	62.6	n	n	n	n	n	n	x
COc1ccc(Nc2nc(-c3sc(C)nc3C)cs2)c(OC)c1	64.6	n	n	n	n	n	56.3	63.2
CC(=O)Oc1cc2c(cc1Cl)C1(CC(c3ccccc3Cl)O2)CC(C)(C)NC(=S)N1 (stereo unspecified)	56.2	n	x	n	n	n	n	x
O=c1c2ccccc2nc(COc2ccccc2)n1/N=C/c1c[nH]c2ccccc12	n	n	n	n	n	n	x	x
O=C(C1CCCCC1)N1C[C@@H]2[C@H](c3ccccc31)[C@@H](CO)N2Cc1ccccc1Cl	x	x	n	x	x	x	x	x
